Pf growth 96h: P. falciparum growth inhibition at 96 hours; P. falciparum luciferase reporter growth, 96 h; Potency, µM (top dose mostly 28.7 µM), usual class: inhibitors; 320,000 tested, 6.9% active
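Parasite growth measured via integrated firefly luciferase reporter in P. falciparum. Infected erythrocytes at 2% hematocrit, 0.05% parasitemia final were treated 96 hours at 37 C under 5% CO2, and luminescence was read.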
Shiga toxin inh: blocks Shiga toxin action in Vero cells | Vero cells, Shiga toxin protein synthesis inhibition reporter | inhibition, % at 38.7 µM | 290,000 tested, 9.2% active | AID 2315; in the data active = inhibition mostly above about 28%, no sharp cut-off; inactive = mostly below about 43%
NS1 inh: influenza NS1 inhibition; AID 2326; 270,000 tested, 0.4% active; Potency, µM (doses to about 46.1 µM); calls by dose curve; note: actives are rising curves; nearly all actives have a fitted effect of over 50% in size
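A cell-based growth assay was used: compounds that relieve NS1-induced slow growth of budding yeast raise OD600. Assay medium was yeast nitrogen base with ammonium sulphate and -URA supplement, pH 6.0, with 2% galactose.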
CHX counter: counter-screen for Shiga toxin inhibitors: cycloheximide protein synthesis inhibition; cell reporter, cycloheximide protein synthesis inhibition counterscreen; max response, %; 300,000 tested, 12% active; AID 2314; in the data active = max response mostly above about 13%, no sharp cut-off; inactive = mostly below about 14%; note: read at 38.3 µM for the half of the compounds with a filed dose
Pf growth 48h: P. falciparum growth inhibition at 48 hours (one generation); P. falciparum luciferase growth in erythrocytes, 48 h; Potency, µM (highest dose often 28.7 µM), hits mostly inhibitors; 310,000 tested, 5.9% active; AID 504832
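Parasite viability was followed by luminescence of a genomically integrated firefly luciferase. Cultures held 0.1% parasitemia at 2% hematocrit (final), incubated under 5% CO2 at 37 C.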
A number is an active result; 0 = inactive; ? = inconclusive; - = no result given; [ ] = dose if it differs, or a comment. Only some compounds are listed: those with a hit (about 21% of all), similar ones and a draw of the others. Unless noted, calls come from the whole dose curve; as a rule, active = well fitted inhibition curve with a large enough effect; inconclusive = small, poorly fitted or top-dose-only effect, or another doubt; inactive = no such curve, though single readings can be large or run the other way.

SMILES	Pf growth 96h	Shiga toxin inh	NS1 inh	CHX counter	Pf growth 48h
CCOC(=O)N1CCN(C(=O)CSc2nnc(-c3ccccc3OC)o2)CC1	0	0	0	0	0
Cc1ccc(C(NC(=O)c2cccc(S(=O)(=O)N3CCN(C)CC3)c2)c2ccccc2)cc1 (stereo unspecified)	?	-	-	-	15µM
Nc1ccc2nc(-c3ccc(N)c(Cl)c3)[nH]c2c1	-	77	0	25	?
CC(=O)N(C)c1ccc(NS(=O)(=O)Cc2ccccc2)cc1	?	62.8	0	26.9	0
Cc1nc(-c2ccc(S(=O)(=O)Nc3ccc(S(N)(=O)=O)cc3)cc2)co1	10µM	0	0	0	0
COc1ccc(S(=O)(=O)N(C)c2ccc(C(=O)Nc3ccccc3C(=O)N3CCOCC3)cc2)cc1OC	?	0	0	0	12µM
Cc1cc(CNC(=O)C2CCC(=O)N(Cc3cccc(C(F)(F)F)c3)C2)no1 (stereo unspecified)	0	0	0	0	0
COc1ccc(NC(=O)/C(C#N)=C/c2ccc[nH]2)c(OC)c1	0	0	0	0	0
N#Cc1c(NC(=S)NC(=O)c2ccccc2)sc2c1CCC2	0	0	0	32	0
O=C(Nc1ccc(Br)cc1)C1C2C=CC3(O2)C1C(=O)N(CCN1CCOCC1)C3C(=O)NC1CCCCC1 (stereo unspecified)	10µM	0	0	0	0
COc1ccc(S(C)(=O)=O)cc1S(C)(=O)=O	-	0	0[9.22 µM]	0	0
O=C(CN1N=C(c2ccccc2)CCC1=O)NCCN1CCc2ccccc2C1	?	0	0	0	0
COc1ccc(CCC(=O)NNC(=O)Nc2ccc(C(C)C)cc2)cc1	0	0	0	0	0
CN(CC(=O)OCC(=O)c1c(N)n(C)c(=O)n(C)c1=O)S(=O)(=O)c1ccc(Cl)cc1	0	0	0	0	0
COc1ccc(CN2C(=O)c3cccnc3C2=O)cc1S(=O)(=O)NC1CCCCC1C (stereo unspecified)	0	0	0	0	0
CC1(c2ccc(OC(F)F)cc2)NC(=O)N(CC(=O)c2ccc3c(c2)OCO3)C1=O (stereo unspecified)	0	-	-	-	0
O=C(Cn1c(C(=O)N2CCN(C3CCCC3)CC2)cc2sccc21)c1ccccc1	-	0	0	0	?
Cc1ccc(C(=O)Nc2c3c(nn2C(C)(C)C)CS(=O)(=O)C3)cc1C	0	0	0	0	0
CSc1n[nH]c(/N=C/c2oc(O)c3ccccc23)n1	0	0	0	0	0
COc1ccc(NC2=NC(C)(CO)CS2)cc1 (stereo unspecified)	0	0	0	14	?
CC(C)C(=O)N=c1sc2cccc(F)c2n1C	0	0	0	10	0
CCOCCCNC(=O)C(NC(=O)CNC(C)=O)c1ccc(C)cc1 (stereo unspecified)	9.3µM	0	0	0	0
COCc1cc(Sc2cccc(Cl)c2Cl)nc(-c2ccccc2)n1	11.7µM	0	0	0	?
CC1(C)C2CCC1(C)C(NC(=O)/C=C/c1ccccc1)C2 (stereo unspecified)	0	0	-	0	7.38µM
CCc1ccc2c(c1)C1(NN=C(c3ccc(C)cc3)S1)C(=O)N2 (stereo unspecified)	?	74	0	24	0.41µM
SMILES	Pf growth 96h	Shiga toxin inh	NS1 inh	CHX counter	Pf growth 48h
O=C(/C=C\c1ccc(-c2ccccc2)o1)c1ccccc1	0	110.4	0	42.1	0
NS(=O)(=O)c1ccc(NC(=O)COC(=O)CN2C(=O)C3CC=CCC3C2=O)cc1 (stereo unspecified)	0	-	-	-	0
CC(C)CN1C(=O)C(=O)N(CC(=O)N(C)CC(=O)Nc2ccc(F)cc2)C1=O	0	-	-	-	0
Clc1cc(Cl)c(OCC#CI)cc1Cl	13µM	-	-	-	?
C=CCOc1c(OC)cc(Cl)cc1C1NC(=O)NC(C)=C1C(C)=O (stereo unspecified)	3.3µM	0	0	0	0
Cc1ccc(-c2nc(CS(=O)CC(=O)NCCN3CCCCCC3)c(C)o2)cc1 (stereo unspecified)	?	0	0	0	0
CCCCOc1cccc(C2C(C(=O)c3cccs3)=C(O)C(=O)N2Cc2cccnc2)c1 (stereo unspecified)	0	0	0	0	0
O=C(COc1ccccc1Cl)NCc1ccccc1	?	54.0	0	31.1	0
CC(C)(C)C1=CC(=O)C(N2CCOCC2)=CC1=O	15µM	0	0	0	10µM
CC(C)(C)n1c(O)c2ccc(C(=O)N=NC(=O)c3ccccc3)cc2c1O	0	0	0	27	0
CCCCC(=O)NC(NC(=O)CCCC)c1ccc(OCC(C)C)c(OC)c1	0	0	0	0	0
CCOC(=O)c1ccc(NC(=O)Nc2ncccc2C)cc1	0	0	0	0	0
Cc1sc2ncn(CC(=O)NCC(=O)N3CCN(c4ccccc4F)CC3)c(=O)c2c1C	0	0	0	0	0
COc1ccc(OC)c(S(=O)(=O)NC2CCCCNC2=O)c1 (stereo unspecified)	0	0	0	0	0[0.00184 µM]
CC(C)(C)C(=O)n1nc(-c2ccccc2)oc1=O	0	0	0	0	0
O=C(CSc1nnc(-c2cccnc2)s1)Nc1ccc(C(=O)O)cc1	0	0	0	0	0
COc1ccc(C2(c3ccc(OC)cc3)NC(=O)N(CC(=O)NCC(C)c3ccccc3)C2=O)cc1 (stereo unspecified)	11.7µM	-	-	-	11.7µM
C[C@]12C=CC(=O)C=C1CC[C@@H]1C2C(O)C[C@@]2(C)C1CC[C@]2(O)C(=O)COC(=O)CCC(=O)NC(CC(=O)O)C(=O)O (stereo partly specified)	0	0	0	0	0
O=C(NCC1CCOCC1)c1ccc2nc(Cc3cccc(Cl)c3)oc2c1	0	0	0	0	0
COc1cc(C(=O)NCc2nnc(SCC(=O)Nc3cccc(C)c3)o2)cc(OC)c1OC	7.38µM	0	0	0	-
CN(C)C=NC(=O)c1[nH]c2ccc(Cl)cc2c1-c1ccccc1	0	0	0	0	?
CC(C(=O)NCCC1=CCCCC1)N1C(=O)c2ccccc2C1=O (stereo unspecified)	5.9µM	0	0	0	0
O=C(CS(=O)(=O)c1ccc(Cl)cc1)Nc1nnc(-c2cccs2)o1	0	0	0	0	0
CCOC(=O)[C@@H]1[C@H]2COc3cc(OC)ccc3[C@H]2N2C(=O)N(c3ccc(F)cc3)C(=O)[C@@]12C	?	0	0	0	?
CC(C)CNC(=O)C1CCN(c2ccc(S(=O)(=O)N3CCOCC3)cc2)CC1	-	0	0	0	7.38µM
SMILES	Pf growth 96h	Shiga toxin inh	NS1 inh	CHX counter	Pf growth 48h
O=C(N/N=C/c1c(Cl)cccc1Cl)c1ccc(F)cc1	0	0	0	0	0
CC1(C)CC(=O)C=C(NC2CCCCCC2)C1	12µM	0	0	0	?
COc1cc2c(cc1O)CCN(C(=O)CSc1nncn1C)[C@@H]2C	0	-	-	-	0
Cn1c(=O)[nH]c(=O)c2c1nc(Br)n2CC(O)c1ccccc1 (stereo unspecified)	?	0	0	0	?
COC(=O)c1cccc(NC(=O)Nc2ccccc2OC)c1	0	43	0	23	0
COCCNC(=O)C1(C(F)(F)F)C/C(=C\CCO)CCCO1 (stereo unspecified)	-	0	-	0	-
CC(C)=CCC[C@](C)(O)C1CC=C(C)CC1 (stereo partly specified)	0	-	-	-	0
Cc1cc2oc(=O)cc(-c3ccccc3)c2c(C)c1-c1ccc(C(F)(F)F)cc1	-	0	-	0	-
O=S(=O)(Nc1cccc2cccnc12)c1cccs1	-	0	-	20	-
CC1(C)CC(NC(=O)c2ccccc2)CC(C)(C)N1	?	0	0	0	0
COC(=O)c1c(NC(=O)CCCOc2ccc(C(C)(C)C)cc2)sc2c1C(C(=O)OC)CC2 (stereo unspecified)	-	0	-	0	-
Cc1ccc(S(=O)(=O)N(C)C)cc1NC(=O)COC(=O)CSc1ccccc1	0	-	-	-	0
C=C(C)COc1ccc(-c2ncnc(C(F)(F)F)c2-c2ccc(OC)cc2)c(O)c1	0.928µM	0	0	0	1.65µM
CCOC(=O)C1=C(c2ccccc2)c2cc(OC)ccc2OC1C(=O)OCC (stereo unspecified)	-	0	-	0	-

Assay outcomes from PubChem.
